Common to all, as to settings: mRNA level, 48 h; actives raise or lower the signal
Read-out in test [1]: MicroRNA 122 (MIR122), gene 406906
In words: LTEA_HepaRG_MIR122: Life Technologies and Expression Analysis (LTEA) Assay for MicroRNA 122 (MIR122) using HepaRG (AID 2283516). Further: the transcript read is the microRNA miR-122. An outline of the steps:
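HepaRG, 48 h exposure, 8-pt half-log from 100 uM, 0.5% DMSO; TaqMan qRT-PCR; bidirectional fit vs DMSO.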

Read-out in test [2]: matrix metalloproteinase-10 (MMP10), MMP10 (gene 4319)
In words: LTEA_HepaRG_MMP10: Life Technologies and Expression Analysis (LTEA) Assay for matrix metalloproteinase-10 (MMP10) using HepaRG (AID 2283517). In outline:
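HepaRG, collagen I, ~100,000 cells/well; serum-free induction medium; 48 h exposure, duplicate, 8-pt half-log to 100 uM, 0.5% DMSO. Readout: TaqMan qRT-PCR, normalized to ACTB/GAPDH/POLR2A; bidirectional fit vs DMSO.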

Read-out in the next test: MYC, MYC (gene 4609)
In words: LTEA_HepaRG_MYC: Life Technologies and Expression Analysis (LTEA) Assay for MYC using HepaRG (AID 2283518). An outline of the steps:
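Differentiated human HepaRG cells, plated 48 h then switched to serum-free induction medium, were exposed in duplicate for 48 h to 8-point half-log series up to 100 uM in 0.5% DMSO. MYC mRNA measured by qRT-PCR, normalized to ACTB/GAPDH/POLR2A.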

Read-out in test [3]: matrix metalloproteinase-3 (MMP3), MMP3 (gene 4314)
Nature of the test: LTEA_HepaRG_MMP3: Life Technologies and Expression Analysis (LTEA) Assay for matrix metalloproteinase-3 (MMP3) using HepaRG (AID 2283519). An outline of the steps: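 Differentiated human HepaRG cells, plated 48 h on collagen I, were exposed in duplicate for 48 h in serum-free induction medium to eight half-log concentrations up to 100 uM in 0.5% DMSO. MMP3 mRNA was quantified by TaqMan qRT-PCR, normalised to ACTB, GAPDH and POLR2A.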

Read-out in test [4]: Paternally Expressed 10 (PEG10), PEG10 (gene 23089)
In words: LTEA_HepaRG_PEG10: Life Technologies and Expression Analysis (LTEA) Assay for Paternally Expressed 10 (PEG10) using HepaRG (AID 2283520).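 On AC50: PEG10 transcript by qRT-PCR normalised to ACTB GAPDH and POLR2A.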 In outline: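 Chemicals tested on HepaRG cells for 48 h, highest concentration 100 uM. PEG10 expression assessed by qRT-PCR relative to DMSO control.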

Read-out in test [5]: Protein phosphatase 2A (PPP2R4), PTPA (gene 5524)
In words: LTEA_HepaRG_PPP2R4: Life Technologies and Expression Analysis (LTEA) Assay for Protein phosphatase 2A (PPP2R4) using HepaRG (AID 2283522). An outline of the steps:
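Gene-expression endpoint in HepaRG hepatic cells: 48 h treatment across eight half-log concentrations up to 100 uM in 0.5% DMSO. PPP2R4 mRNA by qRT-PCR, normalized to three endogenous control genes.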

Read-out in test [6]: Phosphatase and tensin (PTEN), PTEN (gene 5728)
In words: LTEA_HepaRG_PTEN: Life Technologies and Expression Analysis (LTEA) Assay for Phosphatase and tensin (PTEN) using HepaRG (AID 2283523). In outline:
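Differentiated human HepaRG cells, plated 48 h then switched to serum-free induction medium, were exposed in duplicate for 48 h to eight half-log concentrations up to 100 uM in 0.5% DMSO. PTEN mRNA measured by TaqMan qRT-PCR, normalized to ACTB/GAPDH/POLR2A, bidirectional fit versus DMSO.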

Read-out in test [7]: Pyruvate Dehydrogenase Kinase 4 (PDK4), PDK4 (gene 5166)
In words: LTEA_HepaRG_PDK4: Life Technologies and Expression Analysis (LTEA) Assay for Pyruvate Dehydrogenase Kinase 4 (PDK4) using HepaRG (AID 2283525). In outline: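 Differentiated human HepaRG cells, pre-cultured 48 h, were exposed in duplicate for 48 h in serum-free induction medium to eight half-log concentrations up to 100 uM in 0.5% DMSO. PDK4 mRNA was quantified by qRT-PCR, normalized to ACTB, GAPDH and POLR2A, bidirectional fitting versus DMSO.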

Read-out in test [8]: NAD(P)H dehydrogenase [quinone] 1 (NQO1), NQO1 (gene 1728)
In words: LTEA_HepaRG_NQO1: Life Technologies and Expression Analysis (LTEA) Assay for NAD(P)H dehydrogenase [quinone] 1 (NQO1) using HepaRG (AID 2283526). An outline of the steps:
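Human HepaRG hepatic cells received chemicals for 48 h in serum-free induction medium with 0.5% DMSO, up to 100 uM. Expression was assessed by TaqMan qRT-PCR against housekeeping controls and fitted bidirectionally against DMSO.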

Read-out in test [9]: Nuclear factor erythroid 2-related factor 2 (Homo sapiens) (UniProt Q16236)
Nature of the test: LTEA_HepaRG_NFE2L2: Life Technologies and Expression Analysis (LTEA) Assay for Nuclear factor erythroid 2-related factor 2 (NFE2L2) Transcription Factor using HepaRG (AID 2283527).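 Further: TaqMan qRT-PCR transcript level normalised to ACTB GAPDH and POLR2A housekeeping genes.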 An outline of the steps:
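Differentiated human HepaRG cells in serum-free induction medium were exposed for 48 h to eight concentrations (top 100 uM, half-log dilutions, 0.5% DMSO), in duplicate. NFE2L2 mRNA was quantified by TaqMan qRT-PCR, normalized to ACTB, GAPDH and POLR2A, with bidirectional fitting versus DMSO.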

Read-out in test [10]: Signal transducer and activator of transcription 3 (Homo sapiens) (UniProt P40763)
In words: LTEA_HepaRG_STAT3: Life Technologies and Expression Analysis (LTEA) Assay for Signal transducer and activator of transcription (STAT3) using HepaRG (AID 2283529). An outline of the steps: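 Differentiated human HepaRG cells in serum-free induction medium were exposed in duplicate for 48 h to eight half-log concentrations up to 100 uM in 0.5% DMSO. STAT3 mRNA was quantified by TaqMan qRT-PCR, normalized to ACTB, GAPDH and POLR2A, and fitted bidirectionally against DMSO.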

Read-out in test [11]: solute carrier (SLCO1B1), SLCO1B1 (gene 10599)
Nature of the test: LTEA_HepaRG_SLCO1B1: Life Technologies and Expression Analysis (LTEA) Assay for solute carrier (SLCO1B1) using HepaRG (AID 2283530). In outline:
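Differentiated human HepaRG cells, plated 48 h, switched to serum-free induction medium and exposed in duplicate for 48 h to 8 half-log concentrations (top 100 uM) in 0.5% DMSO. SLCO1B1 mRNA by TaqMan qRT-PCR, normalized to ACTB/GAPDH/POLR2A.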

Read-out in test [12]: sulfotransferase 2A1 (SULT2A1), SULT2A1 (gene 6822)
In words: LTEA_HepaRG_SULT2A1: Life Technologies and Expression Analysis (LTEA) Assay for sulfotransferase 2A1 (SULT2A1) using HepaRG (AID 2283531). In outline:
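Differentiated human HepaRG cells in serum-free induction medium were exposed for 48 h to eight half-log concentrations (top 100 uM, 0.5% DMSO). SULT2A1 mRNA was measured by qRT-PCR, normalized to ACTB, GAPDH and POLR2A, and fitted bidirectionally against DMSO.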

Read-out in test [13]: Transforming Growth Factor (TGFA), TGFA (gene 7039)
In words: LTEA_HepaRG_TGFA: Life Technologies and Expression Analysis (LTEA) Assay for Transforming Growth Factor (TGFA) using HepaRG (AID 2283532). An outline of the steps: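 Differentiated human HepaRG cells, plated 48 h then switched to serum-free induction medium, were exposed in duplicate for 48 h to 8-point half-log series from 100 uM in 0.5% DMSO. TGFA mRNA measured by qRT-PCR, normalized to ACTB/GAPDH/POLR2A, bidirectional fit versus DMSO.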

Read-out in test [14]: Transforming Growth Factor (TGFB1), TGFB1 (gene 7040)
Nature of the test: LTEA_HepaRG_TGFB1: Life Technologies and Expression Analysis (LTEA) Assay for Transforming Growth Factor (TGFB1) Transporter using HepaRG (AID 2283533). An outline of the steps: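 Differentiated human HepaRG cells in serum-free induction medium were exposed in duplicate for 48 h to eight concentrations (top 100 uM, half-log steps, 0.5% DMSO). TGFB1 mRNA was quantified by qRT-PCR, normalized to ACTB, GAPDH, POLR2A, and fitted bidirectionally against DMSO.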

Read-out in a further test: TIMP1, TIMP1 (gene 7076)
In words: LTEA_HepaRG_TIMP1: Life Technologies and Expression Analysis (LTEA) Assay for TIMP1 using HepaRG (AID 2283534). An outline of the steps: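 Differentiated human HepaRG cells in serum-free induction medium were exposed 48 h to chemicals (8 half-log concentrations, top 100 uM, 0.5% DMSO). TIMP1 mRNA was quantified by TaqMan qRT-PCR, normalized to ACTB/GAPDH/POLR2A; bidirectional fit versus DMSO.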

Read-out in test [15]: Tumor necrosis factor receptor 1 (TNFRSF1A), TNFRSF1A (gene 7132)
In words: LTEA_HepaRG_TNFRSF1A: Life Technologies and Expression Analysis (LTEA) Assay for Tumor necrosis factor receptor 1 (TNFRSF1A) using HepaRG (AID 2283535). In outline:
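Differentiated human HepaRG cells were exposed in duplicate for 48 h in serum-free induction medium to eight concentrations (top 100 uM, half-log steps, 0.5% DMSO). TNFRSF1A mRNA was quantified by qRT-PCR, normalized to ACTB, GAPDH and POLR2A, then fitted bidirectionally against DMSO.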

Read-out in test [16]: solute carrier (SLC22A1), SLC22A1 (gene 6580)
In words: LTEA_HepaRG_SLC22A1: Life Technologies and Expression Analysis (LTEA) Assay for solute carrier (SLC22A1) using HepaRG (AID 2283524). An outline of the steps: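 Human HepaRG cells were plated 48 h, switched to serum-free induction medium, then exposed in duplicate for 48 h to 8-point half-log series from 100 uM in 0.5% DMSO. SLC22A1 mRNA measured by qRT-PCR, normalized to ACTB/GAPDH/POLR2A, fitted bidirectionally versus DMSO.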

Read-out in test [17]: succinate dehydrogenase complex iron sulfur subunit B (SDHB), SDHB (gene 6390)
Nature of the test: LTEA_HepaRG_SDHB: Life Technologies and Expression Analysis (LTEA) Assay for succinate dehydrogenase complex iron sulfur subunit B (SDHB) using HepaRG (AID 2283528). An outline of the steps: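 HepaRG, 48 h exposure, 8-pt half-log series from 100 uM in 0.5% DMSO, duplicates. Readout: SDHB mRNA by Fluidigm qRT-PCR vs housekeeping genes; bidirectional fit relative to DMSO.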

Active and inactive are the calls of the source. How the source made its calls: active means hit-call score of the fitted dose curve at least 0.9, where 1 is the maximum; inactive means score below 0.9.

In general, AC50 refers to the concentration at which the activity in the assay is half-maximal.

Nuclear factor erythroid 2-related factor 2 (Homo sapiens), sequence (Q16236 whole entry, looked up): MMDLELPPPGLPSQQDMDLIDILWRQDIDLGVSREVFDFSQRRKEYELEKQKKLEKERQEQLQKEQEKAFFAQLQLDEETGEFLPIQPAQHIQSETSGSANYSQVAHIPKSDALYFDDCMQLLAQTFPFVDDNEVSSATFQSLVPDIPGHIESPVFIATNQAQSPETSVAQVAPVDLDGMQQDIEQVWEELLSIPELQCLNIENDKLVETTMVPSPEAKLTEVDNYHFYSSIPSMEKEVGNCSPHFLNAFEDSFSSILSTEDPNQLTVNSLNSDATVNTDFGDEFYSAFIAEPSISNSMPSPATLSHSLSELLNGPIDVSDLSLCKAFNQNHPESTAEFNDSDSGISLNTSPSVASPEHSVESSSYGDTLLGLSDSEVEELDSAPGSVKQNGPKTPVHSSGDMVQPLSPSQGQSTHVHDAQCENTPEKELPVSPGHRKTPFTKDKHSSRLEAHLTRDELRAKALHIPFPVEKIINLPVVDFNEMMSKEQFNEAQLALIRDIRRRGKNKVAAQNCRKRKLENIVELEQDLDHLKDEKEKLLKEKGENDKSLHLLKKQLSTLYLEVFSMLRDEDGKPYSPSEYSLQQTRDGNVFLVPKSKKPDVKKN
Signal transducer and activator of transcription 3 (Homo sapiens), sequence (P40763 whole entry, looked up): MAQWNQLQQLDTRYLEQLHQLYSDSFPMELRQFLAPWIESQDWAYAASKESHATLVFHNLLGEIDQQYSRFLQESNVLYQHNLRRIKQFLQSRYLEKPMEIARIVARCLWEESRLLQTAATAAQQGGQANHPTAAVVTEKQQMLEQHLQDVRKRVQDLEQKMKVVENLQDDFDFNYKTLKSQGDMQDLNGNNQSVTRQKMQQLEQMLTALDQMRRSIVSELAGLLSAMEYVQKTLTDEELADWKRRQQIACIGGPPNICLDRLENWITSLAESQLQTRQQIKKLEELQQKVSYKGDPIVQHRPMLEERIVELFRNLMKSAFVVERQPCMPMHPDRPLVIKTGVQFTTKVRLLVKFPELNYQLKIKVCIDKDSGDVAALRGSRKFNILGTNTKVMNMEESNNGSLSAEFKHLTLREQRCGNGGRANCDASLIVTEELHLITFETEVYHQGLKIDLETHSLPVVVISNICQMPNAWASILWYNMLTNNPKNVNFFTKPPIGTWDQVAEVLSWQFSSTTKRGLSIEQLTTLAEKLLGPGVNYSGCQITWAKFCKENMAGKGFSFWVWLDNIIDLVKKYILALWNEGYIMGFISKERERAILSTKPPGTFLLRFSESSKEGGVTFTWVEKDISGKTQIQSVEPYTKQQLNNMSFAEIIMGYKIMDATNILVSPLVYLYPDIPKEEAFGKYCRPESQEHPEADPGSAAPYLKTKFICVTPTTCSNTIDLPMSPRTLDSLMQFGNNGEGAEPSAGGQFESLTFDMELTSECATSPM

On to `O=c1n(Cl)c(=O)n(Cl)c(=O)n1Cl`, for which the outcome in test [1] was “inactive”; in test [2] it was “inactive”; with MYC, MYC (gene 4609), “inactive”; in test [3], “inactive”; in test [4], “inactive”; in [5], “inactive”. Moreover, the call in test [6], in test [7], in test [8], in test [9], in test [10] and in [11] was inactive. The outcome is “inactive” in test [12]; “inactive” in test [13]; “inactive” in [14]; “inactive” with TIMP1, TIMP1 (gene 7076); “inactive” in test [15].
Turning to `N#Cc1c(Cl)cccc1Cl`, the outcome was “inactive” in test [1]; “inactive” in test [2]; “inactive” with MYC, MYC (gene 4609); “inactive” in test [3]; “inactive” in test [4]; “inactive” in [5]. Besides, the compound was classed as inactive in test [6], in [16], in [7], in test [8], in test [9] and in [17]. Moreover, the outcome was “inactive” in [10]; “inactive” in test [11]; “inactive” in test [12]; “inactive” in test [13]; “inactive” in [14]; “inactive” in the test with TIMP1, TIMP1 (gene 7076). Besides, the compound was called inactive in test [15].
For the compound `CC(C)(C)C(=O)C(Oc1ccc(Cl)cc1)n1cncn1` (stereo unspecified), the outcome was “inactive” in [1]; “inactive” in test [2]; “inactive” in the test with MYC, MYC (gene 4609); “inactive” in [3]; “inactive” in test [4]; “inactive” in test [5]. Besides, the outcome in test [6], in test [7], in test [8], in test [9], in test [10] and in test [11] was inactive. For the same compound, the outcome in test [13] is “inactive”; in test [14], “inactive”; with TIMP1, TIMP1 (gene 7076), “inactive”; in test [15] it was “inactive”.
Turning to `CC(C)Oc1cccc(NC(=O)c2ccccc2C(F)(F)F)c1`, the outcome in [1] was “inactive”; in [2], “inactive”; in the test with MYC, MYC (gene 4609), “inactive”; in test [3] it was “inactive”; in test [5], “inactive”; in [6], “inactive”. The result in test [16], in test [8], in [9], in test [17], in test [10] and in test [11] was inactive. Moreover, the outcome in [12] was “inactive”; in test [13], “inactive”; in test [14] it was “inactive”; in the test with TIMP1, TIMP1 (gene 7076) it was “inactive”; in test [15] it was “inactive”. Also, the AC50 in test [4] was 78.5 µM (active); in [7], 50 µM (active).

The values above are taken from PubChem BioAssay (EPA / NIEHS).
